# Measured values published in PubChem BioAssay (NCI).
# The panel holds about 83,000 compounds, 20% with a hit somewhere; the sample as a whole holds those more often.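 Note: values are percent growth. 100 is the growth of untreated cells, values between 100 and 0 indicate rising inhibition; between -100 and 0 indicates cell death.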 Unmarked numbers belong to inactive results. Calls of active or inactive are those of the source. Rule for the calls: active = growth percent below 10; inactive = the rest.
# How the values were obtained:
# Experiment in all cases: NCI-60 one-dose screen, 48 h (100 = growth as untreated, 0 = no growth, -100 = all killed)
# Details in all cases: 10 µM unless noted
# [1] = system: RPMI-8226 leukemia
# [2] = system: OVCAR-8 ovarian
# [3] = system: OVCAR-5 ovarian
# [4] = system: OVCAR-4 ovarian
# [5] = system: SK-OV-3 ovarian
# [6] = system: OVCAR-3 ovarian
# [7] = system: HS 578T breast
# [8] = system: NCI/ADR-RES ovarian
# [9] = system: T-47D breast
# [10] = system: IGROV1 ovarian
SMILES,growth [1],growth [2],growth [3],growth [4],growth [5],growth [6],growth [7],growth [8],growth [9],growth [10]
COc1ccc(/C=N/Nc2ccnc3cc(Cl)ccc23)cc1Cl,-37.8% (active),-57.6% (active),-71.9% (active),-60.7% (active),123%,-92.2% (active),-53.5% (active),0.936% (active),-62% (active),
CC(C)NC(=O)c1cc(-c2ccc(NC(=O)Nc3ccc(N4CCOCC4)c(C(F)(F)F)c3)cc2)nc2cccnc12,14.3%,63.7%,88.1%,71.7%,88.5%,,9.42% (active),78.4%,64.2%,66.9%
N#Cc1nc(-c2ccccc2)oc1N1CCC(CO)C1 (stereo not drawn),103%,103%,93.2%,99%,121%,104%,96.1%,106%,83%,
COC1CCN(Cc2ccc3c(NNC(=O)c4cnccn4)nc4cc(F)ccc4n23)C1 (stereo not drawn),20.2%,14.4%,49.9%,21%,38.1%,5.16% (active),68.5%,24%,24.2%,
O=C1Nc2ccccc2Oc2ccc(S(=O)(=O)CC3CO3)cc21 (stereo not drawn),44.9%,64.3%,85.5%,70.1%,122%,,60.6%,98.2%,47.5%,62.3%
C=CCSc1ccc2c(c1)C(N1CCNCC1)=Nc1ccccc1O2,63.2% [8.25 µM],92.5% [8.25 µM],85.4% [8.25 µM],83.1% [8.25 µM],88.2% [8.25 µM],,72.1% [8.25 µM],87.9% [8.25 µM],71.3% [8.25 µM],63.1% [8.25 µM]
Nc1c(C(=O)Nc2ccc(Cl)cc2)sc2nc(-c3cnccn3)cc(-c3cccs3)c12,85.1%,48.1%,66.2%,61.3%,74.1%,62.7%,47.1%,68.3%,96.7%,74.2%
Cc1c(Nc2nnc(SCC(=O)Nc3sc4c(c3C#N)CCCC4)s2)c(=O)n(-c2ccccc2)n1C,96.7%,100%,114%,108%,120%,99.1%,109%,99.5%,97.3%,
c1ccc(CNc2ncnc3ccc(-c4cnc5[nH]ncc5c4)cc23)cc1,60.8%,71.2%,61.8%,79.4%,72.1%,67.1%,45%,81.9%,18.5%,9.48% (active)
N[C@@H](Cc1cn(-c2ccnc3ccccc23)nn1)C(=O)O,106%,104%,101%,109%,101%,,109%,103%,101%,102%
COc1ccc(COc2ccc(/C=C3/C(=O)Nc4cc(Cl)ccc43)cc2)cc1,89.9%,96.3%,96.2%,93.5%,107%,102%,89%,94.4%,90.2%,
CC(=O)c1ccc(Nc2nc(SC(C)C)nc(-c3ccccc3)c2C#N)cc1,95%,95.7%,100%,94.9%,103%,,90.6%,92%,81%,89.7%
CCOc1ccc([C@H]2C(C(=O)c3ccc(Cl)cc3)C3(N[C@@H]2c2ccccc2)C(=O)Nc2ccc(Br)cc23)cc1 (stereo partly drawn),23.5%,38%,51.2%,45.5%,58.6%,-29.5% (active),46.1%,64.7%,31.4%,13.5%
CS(=O)(=O)c1ccc(-c2nc3ccccn3c2C=Nc2ccc(Cl)cc2)cc1,77.1%,86.3%,83.6%,88.2%,96.9%,,104%,62.3%,65.4%,78.4%
Cn1c(SCC(=O)Nc2ccc(-c3nc4ccc([N+](=O)[O-])cc4[nH]3)cc2)nc2ccccc2c1=O,94.7%,77.8%,96%,67.5%,120%,90.6%,81.5%,88.9%,72.1%,75.9%
COc1cc2cc(Oc3ccc(NC(=O)c4cccc(C(F)(F)F)c4)cc3)c(C)nc2cc1OCCN1CCCCC1,-10.4% (active),62.6%,98.7%,68.1%,101%,,70%,75.4%,-25.8% (active),81.5%
C[C@@H]1CN(c2ccc3ncc(C#Cc4cncc(C(=O)Nc5ccc(CN6CCN(C)CC6)c(C(F)(F)F)c5)c4)n3n2)C[C@H](C)O1,-2.52% (active),0.405% (active),-35.4% (active),-10.1% (active),-76.5% (active),-48.3% (active),-37% (active),-8.65% (active),15%,
O=C(CCCN1C(=O)/C(=C/c2ccccc2F)SC1=S)N1CCOCC1,75.1%,99%,94.5%,88.4%,114%,112%,99.4%,104%,45.6%,
COc1ccc(NC2=C(Cl)C(=O)C(C)=C(C)C2=O)cc1OC,88.7%,97.5%,103%,22%,,95.6%,91.2%,,23.5%,39.7%
C#Cc1nc(C2=C(C)C(OC(C)=O)/C(=N/OC(C)=O)C2)cs1 (stereo not drawn),-45.1% (active),0.146% (active),30.1%,-46% (active),-78.4% (active),-15.8% (active),4.76% (active),-5.63% (active),67%,
COc1cc(-c2nc3ccc(-c4nnc(SCC(=O)Nc5ccc(C(C)=O)cc5)o4)cc3[nH]2)cc(OC)c1OC,108%,94.9%,99.9%,111%,112%,119%,103%,107%,103%,
C[C@@H](Nc1c(C#N)cnc2ccc(-c3cnc(N)nc3)cc12)c1ccccc1,-26.9% (active),17.1%,20.9%,4.34% (active),-2.04% (active),9.52% (active),-13.6% (active),22.5%,3.05% (active),
Cc1ccc(CNS(=O)(=O)/N=C2\NC(=O)NC2=C(Cl)Cl)cc1,14.5%,91.2%,96.7%,98.7%,,88.2%,66.1%,,48.7%,101%
COc1ccc(NC2=CC(=O)C(C)=C(C)C2=O)cc1,73.3%,79.1%,109%,43.8%,,9.94% (active),110%,,67.5%,89.3%
CC(C)(C)OC(=O)N1C(=O)c2c(c3c4ccccc4[nH]c3c3ccc4ccccc4c23)C1=O,45.4%,60.7%,63.8%,77.4%,45.7%,,49.7%,75.5%,32.6%,
Cc1ccc2c(n1)C(=O)C(Cl)=C(Nc1cccc(C(C)C)c1)C2=O,2.88% (active),57.2%,109%,22.6%,,3.53% (active),43.1%,,3.43% (active),
O=c1/c(=C\c2ccc(-c3ccccc3)o2)sc2nc(-c3ccccc3)nn12,102%,105%,104%,107%,105%,,95.4%,101%,92.9%,
Nc1cc(-c2c[nH]c3ccccc23)nc2cc(-c3c[nH]c4ccccc34)nn12,35.9%,64.3%,51%,65.1%,139%,92.4%,81.1%,59%,68.7%,
N#Cc1ccc(C(=O)CSc2nc(Nc3ccc(S(N)(=O)=O)cc3)c3ccccc3n2)cc1,101%,109%,110%,113%,116%,119%,103%,111%,103%,
